Source: PubChem
TDP-43 yeast inh: qHTS of TDP-43 Inhibitors. TDP-43 expressing yeast growth rescue, BacTiter-Glo, 24 h. Potency, µM (doses to about 46.1 µM), actives largely listed as activators. 410,000 compounds, 1.8% hits. AID 652104, 2013; further: nearly all actives have a fitted effect of over 50% in size
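Readout is BacTiter-Glo luminescence of cell growth, so inhibitors register as activators. TDP-43-expressing yeast at OD600=0.02 in galactose medium, after raffinose pregrowth to mid-log, were incubated with compound for 24 hr at 30 deg C.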
Akt phos inh: HTS Assay for Inhibitors of Akt Phophorylation: Primary Screen. Neuro2A IGF-stimulated pAkt S473 HTRF, 20 min; stronger effect = lower value. activity change, % for hits at 50 µM. 360,000 compounds, 0.32% hits. AID 651550, 2012; in the data active means activity change below about -80%; inconclusive means mostly about -51% to -80%
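Single-point screen (50 µM final compound) in Neuro2A cells stimulated 20 min with 6 nM IGF at 37 deg C. After lysis, Ser473-phosphorylated Akt read by HTRF (ex 330 nm, em 615/665 nm) as the 665/615 ratio.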
Mito fusion yeast: qHTS Assay for Small Molecule Inhibitors of Mitochondrial Division or Activators of Mitochondrial Fusion. Potency, µM (titrated, usually from 46.1 µM), usual class: activators. AID 485298, 2010. S. cerevisiae fusion-defective mutant growth rescue, CellTiterGlo 48 h. 320,000 compounds, 0.23% hits; further: nearly all actives have a fitted effect of over 45% in size
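Temperature-sensitive fusion-defective S. cerevisiae (e.g. fzo1-1, mgm1-5) were grown with compound in YPEG medium (3% ethanol, 3% glycerol) for 48 hours at 37C. Growth rescue was measured as viability by CellTiterGlo luminescence after 10 minutes at ambient.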
CCT modulator: High-Throughput Screening for Modulators of Cytosolic Chaperonin Activity; purified chaperonin ATPase assay, HTRF ADP detection, 30 min; activity change, % (test concentration not listed), hits read low; 360,000 compounds, 0.3% hits; AID 651819, 2012; in the data active means activity change below about -30%
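TRiC at 40 or 20 nM final (batch-dependent) in 30 mM Tris pH 7.4, 100 mM KCl, 5 mM MgCl2, 1 mM DTT, with compound at single 76 uM and 10 uM ATP, 30 min at 37 deg C. ADP detected by HTRF Transcreener, 665/615 ratio.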
aSyn rescue: qHTS of alpha-syn Inhibitors. Potency, µM (highest dose often 46.1 µM), most hits filed as activators. AID 652106, 2013. Yeast expressing alpha-synuclein, growth rescue, BacTiter-Glo, 24 h. 370,000 compounds, 0.14% hits; further: nearly all actives have a fitted effect of over 65% in size
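Screening used galactose-induced yeast with toxic alpha-synuclein levels, exposed to compound for 24 hr at 30 deg C. Cell growth, read with BacTiter-Glo luminescence, gave the measured signal.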
Apoferritin bind: qHTS Assay for Identification of Novel General Anesthetics | Ferritin light chain (Equus caballus), P02791 | apoferritin/1-aminoanthracene competitive binding, fluorescence | Potency, µM (highest dose often 77.5 µM), most hits filed as inhibitors | 350,000 compounds, 0.074% hits; further: nearly all actives have a fitted effect of over 20% in size
Target sequence (P02791 2-175 limits assumed): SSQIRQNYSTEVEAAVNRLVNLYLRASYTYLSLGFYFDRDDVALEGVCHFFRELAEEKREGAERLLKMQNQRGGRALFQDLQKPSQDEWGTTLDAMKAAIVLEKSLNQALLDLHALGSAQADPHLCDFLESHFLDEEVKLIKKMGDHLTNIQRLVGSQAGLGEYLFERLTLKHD
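Horse-spleen apoferritin (10 uM) was mixed with 50% saturated 1-aminoanthracene in PBS, exposed to compounds for 10 min at room temperature, and read for fluorescence (ex 380 nm, em 535 nm). Competitive displacement was fitted with a four-parameter Hill equation.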
Numbers stand for hits; - = inactive; ? = inconclusive; . = no result shown; ! = not active in a repeat; [ ] = another dose, or the depositor's remark. Compounds with a hit are over-represented: about 2.5% of the library has one in this group of screens. Unless noted, the call rests on the fitted dose curve; in most records, active means well fitted curve in the direction sought with a large enough effect; inconclusive means small, poorly fitted or top-dose-only effect, or another doubt; inactive means no such curve, though single readings can be large; an effect the other way counts as inactive or inconclusive.

SMILES	TDP-43 yeast inh	Akt phos inh	Mito fusion yeast	CCT modulator	aSyn rescue	Apoferritin bind
Cc1ccc(N2C(=O)CC3(CC4C=CC3C4)C2=O)cc1 (stereo not drawn)	-	-	-	-	-	7.9µM
COc1cccc(C(=O)Nc2nnc(-c3cccs3)o2)c1	-	-	-	-	-	-
Cc1ccc(S(=O)(=O)N2[C@@H](c3ccc(F)cc3)C(C(=O)O)=CC[C@H]2c2cccc(Cl)c2)cc1	22µM	-	-	-	-	.
CN(C)c1cccc(-c2nnc(SCC(=O)NCc3ccco3)n2C)c1	.	.	.	.	-	.
COc1ccc(-c2noc(CNC(=O)COc3cccc(C)c3C)n2)cc1	-	.	.	.	.	-
CC(=O)Nc1ccc(SCC(=O)N(CCC#N)c2cc(C)cc(C)c2)cc1	-	-109.9%	-	-	-	-
COC(=O)c1ccc(OCC2c3cc(OC)c(OC)cc3CCN2C(=O)c2ccc(OC)cc2)cc1 (stereo not drawn)	35.5µM	.	.	.	-	-
CC1(C)Cc2ccccc2-c2nc3ccccc3c(=O)n21	13µM	-	-	-	-	-
O=C1C=C(c2ccc3ncccc3c2)C[C@@H](c2ccc(Cl)cc2)C1	16µM	-	?	-	-	.
COc1cccc(/C=C/c2ccc3ccccc3[n+]2C)c1OC	.	.	.	.	-	.
CN(C(=O)C1CCN(S(=O)(=O)c2cccs2)CC1)c1ccccc1	.	-	-	-	-	-
CC(C)=N/N=C1/NC(=O)C(c2ccc(Cl)cc2)S1 (stereo not drawn)	20µM	-	.	-	-	.
O=C(c1ccc(COc2c(F)c(F)c(F)c(F)c2F)o1)N1CCOCC1	-	-	-	-	-	-
O=C(c1ccc2ncsc2c1)N1CCN(c2ccccc2Cl)CC1	10µM	-	-	-	-	-
CCC(=O)N1CCc2cc(Br)cc(S(=O)(=O)N3CCN(c4cccc(Cl)c4)CC3)c21	-	.	.	.	.	-
CCCn1nc(NS(C)(=O)=O)c2cc3cccc(C)c3nc21	35.5µM	-	-	-	-	-
C=C(C)CNC(=S)N/N=C/C1=CCC2CC1C2(C)C (stereo not drawn)	18µM	-	?	-	-	-
O=C(N/N=C1\CC2CC=CC12)c1ccc(Br)cc1 (stereo not drawn)	-	-	-	-	-	-
O=C(O)Cn1c(-c2cccs2)cc2cc(Cl)ccc21	17.8µM	.	.	.	.	-
Cc1ccc(-n2nc(C(=O)N(C)c3ccccc3Cl)c3c4ccccc4n(C)c3c2=O)cc1	-	.	.	.	.	-
O=C(C[n+]1cccc2cc(Cl)ccc21)c1ccc2ccccc2c1	.	.	.	.	-	.
COc1cccc(C(=O)Nc2nnc(-c3ccc(F)cc3)o2)c1	7.1µM	-	-	-	10µM	-
Cc1ccc(C(=O)NCCSCc2ccc(Cl)cc2Cl)cc1[N+](=O)[O-]	-	-	-	-	-	-
O=C1CCc2cc(S(=O)(=O)Nc3cccc(F)c3)cc3c2N1CC3	-	-	-	-	-	.
Cc1cc(C)c2c(CC(=O)NN(C)C)coc2c1	-	-	-	-	-	-
SMILES	TDP-43 yeast inh	Akt phos inh	Mito fusion yeast	CCT modulator	aSyn rescue	Apoferritin bind
COc1cc(/C=N/Nc2ccc(C(F)(F)F)cn2)ccc1O	?	-	-	-	-	-
c1ccc(C[n+]2csc3ccccc32)cc1	?	-	-	-	-	-
CCN1C(C)=C(C(=O)OC(C)C)C(c2ccccc2Cl)C(C(=O)O)=C1C(=O)O (stereo not drawn)	.	.	.	.	.	-
CN(C)c1ccc(/C=C/c2ccnc3ccccc23)c(N)c1	.	.	.	.	-	.
COc1ccc(C2=NN(C(=O)c3cccs3)C(c3ccccc3O)C2)cc1 (stereo not drawn)	-	-	-	-	-	-
Cc1nc([N+](=O)[O-])c(Br)n1Cc1ccc(Cl)c(Cl)c1	14µM	-	-	-	-	?
CCc1ccc(NS(=O)(=O)c2cc3c4c(c2)CCN4C(=O)CC3)cc1	-	-	-	-61	-	.
C=CCC1(C)OC=Cc2nc3cc(Cl)c(Cl)cc3nc21 (stereo not drawn)	.	.	.	.	.	-[15.3 µM]
Cc1ccc(-c2nn3c(-c4ccc(C)cc4)nnc3c3ccccc23)cc1	-	.	.	.	.	-
COC1=C(Nc2ccccc2)C(=O)c2ccccc2C1=O	12.6µM	-	-	-	-	-
Cc1[nH]c2c(Br)cccc2c1[C@H]1[C@@H](CC#N)C1(C)C	22.4µM	-	-	-	-	?
CCOC(=O)CSc1nnc(CCCCCN2C(=O)c3cccc4cccc(c34)C2=O)o1	-	-	-	-	-	-
CC(C)c1ccc(/C=N/Nc2ccc(C(=O)O)cc2)cc1	11µM	-	-	-	-	-
CCOc1ccccc1C(=O)Nc1cccc2ccc(C)nc12	20µM	.	.	.	.	-
CCOc1ccccc1C(=O)OCC(=O)Nc1nnc(-c2ccccc2)o1	22µM	-	-	-	?	.
COC(=O)[C@]12CCCCC=C1N(Cc1ccc(Cl)cc1Cl)C(=O)[C@H](CC(=O)N1CCOCC1)C2	18µM	-	.	-	-	.
C/C(=N/Nc1ncc(Br)cn1)c1ccc(Br)cc1	28µM	-	-	-	-	-
COc1cc2[nH]c(=O)n(CCCC(=O)N(C)Cc3ccccc3)c(=O)c2cc1OC	-	.	.	.	.	-
Oc1ccccc1-c1cc(-c2cccc(F)c2)n[nH]1	3.2µM	-	-	-	-	?
COc1ccc(OCC(=O)Nc2nnc3n2CCS3)cc1	-	.	.	.	-	-
O=C1C=C(c2ccc3ccccc3c2)C[C@@H](c2ccc(Cl)cc2)C1	-	-	-	-	-	.
Clc1ccc(COc2ccccn2)cc1Cl	-	-122.6%	-	-	-	-
CC(=O)N1CCN(C2=NC(=O)/C(=C/c3ccc(OS(=O)(=O)c4ccccc4)cc3)S2)CC1	-	-	-	-79	-	-
